Reference: PubChem BioAssay AID1240 (Sanford-Burnham Center for Chemical Genomics, 2008)
Hit rate of the full screen: of about 50,000 compounds, about 800 (1.6%) showed an effect of 50% or more. The sample holds strong results, similar compounds and a random draw of the others, so the mix is not that of the screen.

target: Bcl-2-like protein 10 (Homo sapiens) (UniProt Q9HD36); experiment: Phenotype converters, Bcl-B/TR3 peptide binding displacement, primary biochemical FP (AID 1240); conditions: GST-Bcl-B / FITC-TR3 peptide fluorescence polarization; stronger effect = higher value; compound at 3.75 mg/L;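 also: 0% = Bcl-B with tracer peptide and DMSO and 100% = tracer peptide lacking Bcl-B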
Sequence (Q9HD36 whole entry, looked up): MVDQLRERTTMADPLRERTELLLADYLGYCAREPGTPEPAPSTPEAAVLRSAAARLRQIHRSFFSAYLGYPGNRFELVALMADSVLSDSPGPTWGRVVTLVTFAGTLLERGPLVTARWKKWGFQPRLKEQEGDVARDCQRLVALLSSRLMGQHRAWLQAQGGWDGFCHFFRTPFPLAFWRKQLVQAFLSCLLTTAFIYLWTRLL

| SMILES | displacement |
| --- | --- |
| O=C1N=c2ccc(Cl)cc2=C1c1sc(NS(=O)(=O)Cc2ccccc2)nc1O | -7.2% |
| COc1cc(/C=C(\C#N)c2nc(-c3ccc(-c4ccccc4)cc3)cs2)ccc1O | 112% |
| O=c1/c(=C\c2cccc(OS(=O)(=O)c3cccc([N+](=O)[O-])c3)c2)sc2nc3ccccc3n12 | 101% |
| CC(C)CCOC(=O)c1ccc2c3c(onc13)-c1ccccc1C2=O | 21% |
| CC1=NN(C(=O)c2cccnc2)C(O)(c2ccccc2)C1 (stereo not drawn) | -6.3% |
| O=c1c2c(nc3cc(-c4ccc(Br)cc4)[nH]n13)CCS2 | -9.1% |
| CCOC(=O)C1=C(O)/C(=C/c2ccc(N(C)C)cc2)SC1=Nc1ccc(F)cc1 | 142% |
| CCOC(=O)C(C)Oc1cc2oc(=O)cc(-c3ccccc3)c2cc1CC (stereo not drawn) | 11% |
| N#C/C(=C\c1ccc(-c2ccc(Cl)c(Cl)c2)o1)C(N)=O | 7.8% |
| CC(Cc1ccccc1)NC(=O)CC(c1ccccc1)c1ccc(O)c(Cl)c1Cl (stereo not drawn) | 2.6% |
| O=C1c2ccc(Oc3ccc([N+](=O)[O-])cc3)cc2C(=O)N1c1cccc(-c2nc3ccccc3o2)c1 | -3.8% |
| O=C(c1cccnc1)N(Cc1ccccc1)Cc1ccccc1 | 6% |
| CCOC(=O)C1=C(O)/C(=C/c2cccnc2)SC1=Nc1ccc(C)cc1 | 14.8% |
| CCOc1cc(C(=S)N2CCOCC2)ccc1OC(=O)c1cccc([N+](=O)[O-])c1 | 8.7% |
| CCOc1cccc(-c2cc(C(=O)Nc3nnc(C)s3)c3ccccc3n2)c1 | 135% |
| C=CCSc1nc2ccccc2n1C(=O)C1C(C=C(Cl)Cl)C1(C)C (stereo not drawn) | 7.1% |
| C=CCN1C(=O)/C(=C\c2ccc(OCc3ccccc3)c(OCC)c2)SC1=S | 49.5% |
| CC(C)NC(=O)C12CC3CC(C1)CC(C(=O)NC(C)C)(C3)C2 | 1.3% |
| COc1ccc(Cl)cc1C(=O)Nc1ccc(C)cc1C | 10.1% |
| Cc1cc(C)cc(N2C(=O)NC(=O)/C(=C\c3cc(Br)ccc3OCC(=O)O)C2=O)c1 | -7.4% |
| CCC(=O)Nc1ccc2oc(-c3ccccc3Br)nc2c1 | 8.7% |
| Cc1ccc(-c2nc3cc(NC(=O)COc4ccccc4C)ccc3o2)cc1 | -6.6% |
| CN(C)c1ccc(-c2nc3cc(NC(=O)c4cccc(Br)c4)ccc3o2)cc1 | 62.5% |
| FC(F)(F)c1ccccc1CN1CCN(Cc2c[nH]c3ccccc23)CC1 | -5.2% |
| CCOC(=O)C1=C(c2ccccc2)N=c2s/c(=C\c3ccc(O)c(OC)c3)c(=O)n2C1c1ccccc1OC (stereo not drawn) | 43.3% |

| SMILES | displacement |
| --- | --- |
| Cc1c(/C=C2\C(=O)NC(=O)N(c3ccc(Cl)cc3)C2=O)c2ccccc2n1C | 104% |
| COC1C(C)=C(c2ccccc2F)C(=O)N1Cc1ccccc1 (stereo not drawn) | 14.3% |
| COc1ccccc1N1C(=O)NC(=O)/C(=C/c2c(OC)ccc3ccccc23)C1=O | 1.1% |
| C#CCOC(=O)/C(=C/c1ccc(F)cc1)NC(C)=O | -8.4% |
| O=c1/c(=C/c2ccc(C(F)(F)F)cc2)sc2nc3ccccc3n12 | 2% |
| COc1ccccc1/C=C1\SC(=N)N(c2ccc(F)cc2)C1=O | -8.6% |
| Cc1cccc(-n2c(C)cc(/C=C3/NC(=S)NC3=O)c2C)c1 | -38.6% |
| O=C1S/C(=C\c2ccc(-c3ccc([N+](=O)[O-])cc3)o2)C(=O)N1c1ccccc1 | 70.2% |
| CCOc1cccc(=[O+]CC)c2c(C)oc(C)c12 | 154% |
| COc1ccccc1N1C(=O)NC(=O)/C(=C/c2ccc(OC)c3ccccc23)C1=O | 5.3% |
| CCOC(=O)c1c(-c2ccccc2)oc2ccc(OC(=O)C(C)(C)C)cc12 | 10.8% |
| CC1=C(C(=O)Nc2ccc(C)cc2)C(c2ccccc2Br)NC(=S)N1 (stereo not drawn) | 84.9% |
| C=CCN1C(=O)/C(=C\c2ccc(-c3ccc([N+](=O)[O-])cc3)o2)C(=O)NC1=S | 12.1% |
| O=C(Nc1cccc(-c2nc3cc(Cl)ccc3o2)c1)c1ccc2c(c1)OCCO2 | 105% |
| CCOC(=O)C1=C(C)N=c2s/c(=C\c3ccc(O)c(OC)c3)c(=O)n2C1c1ccc(OC)cc1 (stereo not drawn) | 4.2% |
| O=C(Oc1ccc(/C=N/NS(=O)(=O)c2ccc(Cl)cc2)cc1)c1ccco1 | 6.4% |
| CC(=O)c1cccc(NC(=O)/C(=C\c2ccc(Br)cc2)NC(=O)c2ccc(C)cc2)c1 | 2.4% |
| CCC1=NN2C(=N)/C(=C/c3ccc(F)cc3)C(=O)N=C2S1 | 7.5% |
| CCCOc1ccc(C=C2C(=O)N(C)C(=O)N(C)C2=O)cc1OC | 1.3% |
| CC(C)(C)NC(=O)c1ccccc1N(Cc1ccccc1)S(=O)(=O)c1ccccc1 | -1.7% |
| O=C(O)C(Cc1ccccc1)N1C(=O)/C(=C/c2ccc(O)cc2)SC1=S (stereo not drawn) | -23.7% |
| COc1ccccc1/C=C1/SC(=Nc2ccc(F)cc2)NC1=O | 161% |
| CN1CCN(c2ccc3c4c(cccc24)C(=O)c2ccccc2-3)CC1 | 2.9% |
| O=C(ON=C1c2ccccc2-c2ccccc21)c1ccc(Cl)cc1Cl | 13.1% |
| Cc1ccc2nc(-c3ccc(OCC(=O)N/N=C/c4ccc([N+](=O)[O-])o4)cc3)cc(-c3ccccc3)c2c1 | -16.7% |

| SMILES | displacement |
| --- | --- |
| CC(C)(C)c1csc(N/N=C/c2ccccn2)n1 | -6.6% |
| COc1cccc2cc(-c3nc(-c4ccccc4)cs3)c(=O)oc12 | 7.8% |
| COC(=O)c1cc(C(=O)Nc2cc(C)ccn2)cc([N+](=O)[O-])c1 | 3.9% |
| C=CCN1C(=O)/C(=C\c2ccccc2)C(C(=O)OC)=C1C | -2.2% |
| CSc1ccc(-c2ncnn2-c2cccc(Cl)c2)cc1 | -4.7% |
| O=C1C(C=NCc2ccc3c(c2)OCO3)=C(O)c2ccccc21 | 134% |
| Cc1ccc2nsnc2c1NC(=O)c1ccc(Br)o1 | 15.6% |
| COc1ccc2c(c1OC)C(=O)OC2Nc1cccc(F)c1 (stereo not drawn) | -0.4% |
| O=[N+]([O-])/C=C/c1ccc(-c2ccc(Cl)cc2)o1 | 14.7% |
| COc1ccc(C(=O)CC(Nc2ccc([N+](=O)[O-])cc2)c2ccc(Cl)cc2)cc1 (stereo not drawn) | -4.2% |
| COc1ccc(N2C(=O)NC(=O)/C(=C/c3ccc(-c4ccc(F)cc4)o3)C2=O)cc1 | 100% |
| Cc1ccc2c(c1)NC(c1ccccc1)C1=C(CC(C)(C)CC1=O)N2 (stereo not drawn) | -3.1% |
| Cc1ccc(S(=O)(=O)N/N=C/c2ccc(-c3ccc([N+](=O)[O-])cc3Br)o2)cc1 | 2.5% |
| O=C(Oc1ccc(Cl)cc1)c1cccc(S(=O)(=O)N2CCOCC2)c1 | -8.4% |
| Cc1ccc(CN2CCN(N=Cc3c(O)ccc4ccccc34)CC2)c(C)c1 | 0.3% |
| COc1cccc(C(=O)Nc2ccc(-c3nc4ccccc4o3)c(O)c2)c1 | -23.2% |
| COc1ccc(OC)c(/C=C2/C=C(c3ccccc3)OC2=O)c1 | -24.5% |
| COc1ccc(/C=C2/N=C(c3ccc(Br)cc3)OC2=O)cc1 | 99.4% |
| COc1ccc(CCC(=O)Nc2cc(Cl)cc(Cl)c2)cc1 | 0.3% |
| COC(=O)C1=C(C)NC2=C(C(=O)c3ccccc32)C1c1ccc(-c2ccc([N+](=O)[O-])cc2Br)o1 (stereo not drawn) | 46.9% |
| COCCc1nnc(NC(=O)Cc2ccccc2)s1 | 1.2% |
| O=C1/C(=C\c2ccc(-c3ccc([N+](=O)[O-])cc3Br)o2)Sc2ccccc21 | -17.8% |
| COc1ccc(/C=C2\C=C(c3ccc(C)cc3)OC2=O)cc1[N+](=O)[O-] | 6.6% |
